# Assay outcomes (PubChem BioAssay)
# TGFb inhibitor: TGF-b pathway inhibition | HepG2 CAGA-GFP TGF-b/SMAD3 reporter, GFP fluorescence, 18 h; TGF-beta stimulated, 500 pg/mL final | Potency, µM (series often up to 46.1 µM), for the others: at the top dose activity, negative = inhibition, most hits filed as inhibitors | 410,000 tested, 1.2% active; note: % is set by controls: 0 for no effect and ±100 for the full control effect; nearly all actives have a fitted effect of over 65% in size
#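 Using HEPG2 CAGA-GFP reporter cells at 1000 cells/well, we pinned test compounds, stimulated with recombinant TGF-beta (500 pg/mL final) and measured total well GFP after 18 h.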
# DT40 TDP1 no CPT: qHTS for Inhibitors of human tyrosyl-DNA phosphodiesterase 1 (TDP1): qHTS in cells in absence of CPT; DT40 Tdp1-/- hTDP1 cells, no CPT, ATP luminescence, 48 h; Potency, µM (titrated, usually from 46.2 µM), without a hit: at the highest dose activity change, negative = growth inhibition, hits mostly inhibitors; 420,000 tested, 15% active; note: % is set by controls: 0 for no effect and ±100 for the full control effect; nearly all actives have a fitted effect of over 55% in size
#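 DT40 Tdp1-/-;hTDP1 cells, no CPT (DMSO vehicle only), 400 cells/well; compounds pin-transferred; ≥48 hr, 37 °C; CellTiter-Glo 30 min RT dark, luminescence read.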
# ATXN2 expr inh: reduces ATXN2 reporter expression in HEK-293 cells | AID 1745845 | Potency, µM (titrated, usually from 57 µM), for the others: top-dose activity change, negative = inhibition, usual class: inhibitors | 360,000 tested, 0.72% active | HEK-293 ATXN2-luciferase reporter, luminescence, 24 h; note: % is set by controls: 0 for no effect and ±100 for the full control effect; nearly all actives have a fitted effect of over 55% in size
#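 ATXN2-luciferase reporter cells (luciferase flanked by upstream and downstream ATXN2 gene portions) were treated 24 h at 37 °C with compounds at up to 57 uM. SteadyGlo luminescence gave expression; GF-AFC fluorescence gave viability.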
# DT40 TDP1 CPT: DT40-hTDP1 cell growth loss with CPT; chicken DT40 Tdp1-/-;hTDP1 cells + 20 nM CPT, ATP luminescence, 48 h; Potency, µM (doses to about 46.2 µM), without a hit: at the highest dose activity change, negative = growth inhibition, most hits filed as inhibitors; 420,000 tested, 12% active; note: % is set by controls: 0 for no effect and ±100 for the full control effect; nearly all actives have a fitted effect of over 55% in size
#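 Cell growth measured by CellTiter-Glo luminescence after a minimum 48 h, 37 C compound exposure with 20 nM CPT in Tdp1-knockout DT40 cells stably expressing hTDP1, seeded 400/well; qHTS titration format.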
# S2 tox: viability counter-screen for ATXN expression inhibitors | 400,000 tested, 0.49% active | S2 cells (HEK-293 line with an ATXN2-luciferase reporter) viability, CellTiter-Fluor protease fluorescence, 24 h | AID 651635 | Potency, µM (titrated, usually from 56.7 µM), most hits filed as cytotoxic; note: nearly all actives have a fitted effect of over 40% in size
# HepG2 viability: kills HepG2 cells in TGF-b inhibitor counter-screen | HepG2 CAGA-GFP viability, ATP luminescence, 18 h | Potency, µM (series often up to 46.1 µM), for the others: top-dose activity change, negative = cytotoxicity, most hits filed as cytotoxic | 410,000 tested, 0.76% active | AID 588856
#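 CellTiter-Glo luminescence gave cytotoxicity after 18 hours at 37 degrees C. The cells were HepG2 CAGA-GFP in 1% FBS DMEM, stimulated with 500 pg/mL TGF-beta after compound addition. %Activity was normalised to no-cell wells (complete cell-killing) and DMSO (no toxicity), and curves were fitted and classified.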
# An asterisk follows results filed as active; i = inactive; ? = inconclusive; · = not tested or not shown; ! = not confirmed by another sample. A selection: hits, their analogues and other compounds. The true share with any hit is near 17%. Calls come from the whole dose curve; as a rule, active = well fitted curve in the direction sought with a large enough effect; inconclusive = small, poorly fitted or top-dose-only effect, or another doubt; inactive = no such curve, though single readings can be large; an effect the other way counts as inactive or inconclusive. Potency is the fitted concentration of half-maximal effect.
SMILES,TGFb inhibitor,DT40 TDP1 no CPT,ATXN2 expr inh,DT40 TDP1 CPT,S2 tox,HepG2 viability
CCC(C)N(C(=O)COC(=O)c1ccccc1SCC(=O)N1CCCC1)C1CCS(=O)(=O)C1 (centres undefined),-1.1%,-20.8%,8.0%,3.4%,i,-33.5%
CSc1ncnc2c1ncn2CCCNCC(c1ccccc1)c1ccccc1,-5.0%,25.9µM*,-26.9%,?,i,-30.1%
CCCc1cc(C(=O)N2CCCC(C(=O)c3cc(C)c(OC)c(C)c3)C2)n(C)n1 (centres undefined),-11.9%,?,?,-41.6%,i,-10.4%
COc1cc(NS(=O)(=O)c2ccc(Nc3nc(-c4ccccc4)cs3)cc2)nc(OC)n1,?,-1.0%,-9.5%,-4.6%,i,-40.9%
COC1=C(OC)C(=O)c2ccccc2C1=O,·,8.91µM*,·,7.94µM*,·,·
Cc1cnc(SCc2ccccn2)nc1C1CCCN(C(=O)c2cc3ccccc3oc2=O)C1 (centres undefined),·,20.6µM*,·,16.4µM*,i,·
NC(=O)C[C@H](NC(=O)c1ccc(Cl)cc1)C(=O)OCc1ccccc1,11.2%,?,·,-27.2%,?,13.2%
CCCS/C(N)=N/N=C/c1cc(C)ccc1O,?,0.82µM*,95.0%,0.731µM*,i,-25.9%
NNc1nc(-c2ccccc2Cl)nc2ccccc12,23.2%,-19.7%,·,-29.2%,i,-1.9%
COc1ccc(-c2nc(NC(=O)C3CC(=O)N(Cc4ccco4)C3)sc2C)cc1 (centres undefined),?,11.6µM*,-34.5%,16.4µM*,i,-23.3%
O=C(CN1CCN(Cc2ccccc2)CC1)Nc1cccc(C(F)(F)F)c1,10.0%,-5.4%,-5.5%,-20.1%,i,-24.9%
CCCCN(Cc1ccco1)S(=O)(=O)c1ccc(-c2ccc(=O)[nH]n2)s1,-9.8%,?,-21.9%,?,i,-19.0%
O=C(O)c1ccc(CNC(=O)C2CCN(S(=O)(=O)c3cccs3)CC2)cc1,3.6%,12.7%,·,1.4%,i,-0.1%
Cn1c(SCCN2CCCC2)nnc1C1CCN(S(=O)(=O)c2cccc(F)c2)CC1,18.9%,-21.0%,5.2%,-22.2%,i,-25.4%
Cc1ccc(S(=O)(=O)N(CC(=O)N/N=C/c2cccc(C)c2)c2cccc3cccnc23)cc1,?,20.6µM*,0.1%,?,i,4.2%
CC(C)C(=O)N1CCN(c2ccccc2NC(=O)c2ccc(Br)o2)CC1,30.2%,?,-37.1%,?,?,3.0%
COc1ccc(CCNC(=O)CC(c2ccccc2)c2cccc(C)c2O)cc1OC (centres undefined),?,9.2µM*,-31.2%,11.6µM*,i,-19.1%
Cc1ccc(CNC(=O)CSc2nc3ccsc3c(=O)n2Cc2ccccn2)cc1,28.3%,-13.9%,13.7%,-1.0%,i,4.3%
CCN(CC)CC(C)CNC(=O)c1cc(-c2ccc(Br)s2)nc2ccccc12 (centres undefined),?,9.2µM*,28.2µM*,8.2µM*,·,-32.2%
CCNS(=O)(=O)c1cccc(C(=O)c2c(C)cc3ccccn23)c1,?,14.6µM*,4.0%,?,i,-10.3%
CCCCc1nnc(SCc2cc(=O)c3cc(F)ccc3[nH]2)n1C,-0.9%,?,-1.2%,?,?,-0.3%
Cc1ccccc1-c1cc2nc(Oc3ccc4c(c3)OCO4)n(C)c(=O)c2s1,-9.5%,?,7.8%,11.6µM*,?,-2.2%
CC(OC(=O)/C=C/c1cccs1)C(=O)Nc1ccc(C(N)=O)cc1 (centres undefined),-0.1%,?,-5.9%,?,i,2.1%
CCOc1ccc2c(c1)C(C)=CC(C)(C)N2,-3.9%,?,7.6%,13.3µM*!,i,-8.4%
Cc1ccc(-n2nc(C(=O)O)c(C)c(C#N)c2=O)cc1Cl,10.9%,-3.5%,-14.0%,-8.9%,i,12.7%
SMILES,TGFb inhibitor,DT40 TDP1 no CPT,ATXN2 expr inh,DT40 TDP1 CPT,S2 tox,HepG2 viability
CC(=O)c1ccc(N/N=C(/C(N)=O)C2=NC(C)(C)Cc3ccccc32)cc1,-15.1%,9.2µM*,?,11.6µM*,?,-29.3%
O=C(CC(c1ccc(F)cc1)c1ccco1)Nc1nccs1 (centres undefined),17.2%,?,-12.6%,-20.4%,i,-15.2%
COc1ccccc1NC(=O)c1cc(S(=O)(=O)NC2CCCC2)ccc1F,-0.8%,3.6%,-8.8%,?,i,-8.8%
CC(=O)Nc1ccc(CN2C(=O)C(C)ON=C2c2ccccc2-c2ccco2)cc1 (centres undefined),-16.4%,?,2.2%,?,i,2.9%
COc1ccc(C2=NOC(C(=O)NCc3cccs3)C2)cc1 (centres undefined),8.7%,2.91µM*,10.3%,5.17µM*,i,2.4%
O=C(NN=C1CCCCCC1)c1cccs1,-18.9%,21.4%,20.2%,15.3%,i,5.3%
CC1CCCCN1C(=O)CN1C(=O)NC2(CCCCC2C)C1=O (centres undefined),-6.6%,-9.8%,3.8%,-13.5%,i,-8.9%
Cc1cc2[nH]c3c(c[n+](C)c4ccccc34)c2cc1C,?,1.64µM*,?,-101.8%,·,10µM*
O=C(NCc1ccc(F)cc1)C1CCN(S(=O)(=O)c2ccc(Br)s2)CC1,9.2%,-15.9%,-10.0%,-20.1%,i,9.7%
COc1ccc(CC(=O)Nc2ccc3nc(SC)sc3c2)cc1OC,-0.2%,?,-18.8%,-22.2%,i,-14.3%
S=C(Nc1cccc2ccccc12)NC1CCCCC1,-4.7%,16.4µM*,-1.6%,?,i,-7.5%
O=C(c1cc([N+](=O)[O-])ccc1N1CCOCC1)N1CCOCC1,-2.0%,18.9%,-1.7%,-12.7%,i,4.5%
Cc1cc(/C=C/c2nc3ccccc3s2)ccc1N(C)C,?,1µM*,·,1.41µM*,·,-33.6%
COc1ccc(C(c2nnnn2CC2CCCO2)N2CCC(C(N)=O)CC2)cc1 (centres undefined),0.0%,-23.2%,3.0%,0.0%,i,-0.4%
O=c1[nH]nc(-c2ccc(F)cc2)cc1Cc1ccccc1,-2.7%,-23.8%,·,-15.9%,i,2.5%
CCOC(=O)c1cc(-c2ccccc2)n(-c2cccc(C(=O)Nc3cccc(C)c3)c2)c1C,-13.7%,23.1µM*,·,?,·,-20.6%
